Measured values as given in PubChem BioAssay (NCATS).
Several values for one entry are separate records, joined by “and”; a condition that tells them apart may be missing. Equal values may be shown once. Records with an inconclusive call do not appear. Unmarked numbers belong to inactive results. Calls follow the shape of the dose curve; as a rule, active = well fitted activation curve with a large enough effect; inconclusive = small, poorly fitted or top-dose-only effect; inactive = no such curve, though single readings can be large or run the other way.

Target: Cellular tumor antigen p53 (Homo sapiens) (UniProt P04637)
Test: Primary qHTS for small molecule compounds that upregulate eGFP-tagged delta133p53alpha (in N-terminal) cells. (AID 2060322);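 also: cells pre-induced with doxycycline then dosed without doxycycline; series mostly up to about 56 µM; 0% = DMSO vehicle and 100% = reference activator; nearly all actives have a fitted effect of over 75% in size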
Conditions: NCI-H358 eGFP-delta133p53alpha fluorescence, 24 h; activation: hits give high values
In short: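 NCI-H358 cells pre-induced 24 h with 10 ng/ml doxycycline for eGFP-delta133p53alpha, plated dox-free and exposed 24 h at 37C to titrated compounds. Fixed, Hoechst-stained; gated GFP peak intensity by laser scanning cytometry, normalized to DMSO (0%) and 57.5 uM 5-azacytidine (100%).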

Sequence of Cellular tumor antigen p53 (Homo sapiens) (P04637 whole entry, looked up): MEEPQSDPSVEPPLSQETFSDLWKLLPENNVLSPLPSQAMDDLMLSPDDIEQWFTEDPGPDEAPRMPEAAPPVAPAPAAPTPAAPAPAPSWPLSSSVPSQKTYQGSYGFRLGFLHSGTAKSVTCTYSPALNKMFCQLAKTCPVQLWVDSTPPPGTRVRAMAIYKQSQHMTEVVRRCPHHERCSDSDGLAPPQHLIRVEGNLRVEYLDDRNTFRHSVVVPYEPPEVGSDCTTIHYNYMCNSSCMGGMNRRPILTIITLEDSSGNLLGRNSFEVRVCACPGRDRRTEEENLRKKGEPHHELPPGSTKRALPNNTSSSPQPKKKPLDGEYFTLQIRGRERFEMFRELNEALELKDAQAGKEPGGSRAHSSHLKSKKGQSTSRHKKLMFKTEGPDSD

Row | Structure (SMILES) | activation
1 | COc1cc(N2CCN(C)CC2)ccc1Nc1nc(N)c(C(=O)c2c(Cl)cccc2Cl)s1 | -2.41%
2 | Cc1cc(Nc2cc(N3CCN(C)CC3)nc(C=Cc3ccccc3)n2)n[nH]1 | 51.8%
3 | COc1ccc(OC(=O)N(CC(=O)O)Cc2ccc(OCCc3nc(-c4ccccc4)oc3C)cc2)cc1 | -10.7%
4 | Nc1ccc(S(=O)(=O)Nc2ccccc2)cc1 | -15.9%
5 | O=C1CC2(CCCC2)CC(=O)N1CCNCC1COc2ccccc2O1 (stereo not given) | -5.86%
6 | O=C(N[C@H](CO)[C@H](O)c1ccc([N+](=O)[O-])cc1)C(Cl)Cl | 15.3% and -2.04%
7 | CC(C(=O)O)c1ccc2c(c1)Cc1cccnc1O2 (stereo not given) | -30.1%
8 | NCCCC[C@H](N[C@@H](CCc1ccccc1)C(=O)O)C(=O)N1CCC[C@H]1C(=O)O | -3.95%
9 | Cc1cc2c(cc1S(N)(=O)=O)S(=O)(=O)CCC2 | -27.6%
10 | OCCN1C[C@H](O)[C@@H](O)[C@H](O)[C@@H]1CO | 24.9%
11 | CC(C)[N+](C)(C)CC(O)COc1cccc2ccccc12 (stereo not given) | -17.5%
12 | C[C@H](CCC(=O)O)[C@H]1CC[C@H]2[C@@H]3[C@H](O)C[C@@H]4C[C@H](O)CC[C@]4(C)[C@@H]3CC[C@]12C | -19.5%
13 | O=C(C=Cc1ccc(CN(CCO)CCc2c[nH]c3ccccc23)cc1)NO | 23.4%
14 | CN=C(N)NC(=O)Nc1c(C)cccc1C | 5.86%
15 | O=C(O)Cc1ccc(-c2ccccc2)cc1 | -6.21%
16 | CCN(C)C(=O)Oc1cccc([C@H](C)N(C)C)c1 | 6.21% and 13.7%
17 | CC[C@@H]([C@H](C)O)n1ncn(-c2ccc(N3CCN(c4ccc(OC[C@@H]5CO[C@@](Cn6cncn6)(c6ccc(F)cc6F)C5)cc4)CC3)cc2)c1=O | 22.6%
18 | NS(=O)(=O)c1cc2c(cc1Cl)NC(CSCc1ccccc1)=NS2(=O)=O | -16.7%
19 | Cc1ccc2ccc(Cl)cc2n1 | -5.08%
20 | O=C(CN1CCN(Cc2ccc3c(c2)OCO3)CC1)N1c2ccccc2Sc2ccccc21 | 1.69%

Row | Structure (SMILES) | activation
21 | O=C(OOC(=O)c1ccccc1)c1ccccc1 | -15.1%
22 | O=C1C(Cl)=C(N2CCOCC2)C(=O)N1c1ccc(Cl)c(Cl)c1 | -1%
23 | CN1[C@H]2CC(OC(=O)[C@@H](CO)c3ccccc3)C[C@H]1[C@H]1O[C@H]12 (stereo not given in full) | 6.53%
24 | O=c1[nH]c(=O)c2ccccc2o1 | -12.6%
25 | O=C(O)c1ccc(OCCCOc2ccc(C(=O)O)cc2)cc1 | -13%
26 | CCOC(=O)[C@H](CCc1ccccc1)N[C@@H](C)C(=O)N1[C@@H](C(=O)O)C[C@H]2CCC[C@@H]21 | 0.313%
27 | CC(CC(C#N)(c1ccccc1)C(C)C)N(C)C (stereo not given) | -0.837%
28 | Cc1ccc(C(=O)c2ccc(CC(=O)O)n2C)cc1 | 14.1%
29 | CCCCOC(=O)c1ccc(O)cc1 | -13%
30 | COc1ccccc1OCC(O)CO (stereo not given) | -10.9%
31 | Cc1c(Cn2ccnc2)c2ccccc2n1CCC(=O)O | -8.47%
32 | COC1=C2C[C@@H](C)C[C@H](OC)[C@@H](O)[C@@H](C)C=C(C)[C@H](OC(N)=O)[C@@H](OC)C=CC=C(C)C(=O)NC(=CC1=O)C2=O | -17.1%
33 | NC1=N[C@@]2(c3cc(NC(=O)c4ccc(F)cn4)ccc3F)COC[C@@H]2CS1 | 87.4%
34 | CC1(C)CO[C@@H](CC(=O)O)CN1 | -5.86%
35 | CC1(COc2ccc(CC3SC(=O)NC3=O)cc2)CCCCC1 (stereo not given) | -3.95%
36 | C[C@]12CC[C@H](O)CC1=CC[C@@H]1[C@H]2CC[C@]2(C)C(c3cccnc3)=CC[C@H]12 | -11.6%
37 | CCC(CN)=C(c1ccccc1)c1ccccc1 | -4.18%
38 | C=C[C@@]1(C)CC(=O)[C@]2(O)[C@@]3(C)[C@@H](O)CCC(C)(C)[C@@H]3[C@H](O)[C@H](OC(C)=O)[C@@]2(C)O1 | -2.51%
39 | O=C(NCC(O)CO)c1c(I)c(C(=O)NCC(O)CO)c(I)c(N(CCO)C(=O)CO)c1I (stereo not given) | -8.37%
40 | CCCCN(CCCC)CC(O)c1cc(Cl)cc2c1-c1ccc(Cl)cc1C2=Cc1ccc(Cl)cc1 (stereo not given) | 12%
